Experimental data reported in PubChem BioAssay (NCATS).
Records with an inconclusive call do not appear. Values without a mark were called inactive. Calls come from the whole dose curve; as a rule, active = well fitted inhibition curve with a large enough effect; inconclusive = small, poorly fitted or top-dose-only effect; inactive = no such curve, though single readings can be large or run the other way.

assay: NS1 protein of Zika virus - qHTS assay to identify small molecule inhibitors in human HEK 293 cells (AID 1347053); details: HEK293 ZIKV MR766 infection, NS1 TR-FRET, 24 h; series mostly up to 46.1 µM; activity change, negative = inhibition: at the top concentration;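 note: plate controls were infected untreated cells for no effect and uninfected cells for full effect; nearly all actives have a fitted effect of over 55% in size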
Source text: National Center for Advancing Translational Sciences [NCATS]
Johns Hopkins University School of Medicine
The non-structural 1 (NS1) protein of zika virus is known to associate with the viral replication complex. This cell-based TR-FRET ZIKV NS-1 assay measures the increased NS-1 protein in human HEK 293 cells after a 24-hour Zika virus infection by a TR-FRET assay readout. A decrease in the Time-resolved fluorescence energy transfer (TR-FRET) signal in this assay by small molecule treatment indicates an inhibitory effect of the small molecule on the expression of Zika virus NS1 correlating with Zika virus replication.
HEK 293 cells were cultured in EMEM (ATCC, Cat. # 30-2003) medium with 10% fetal bovine serum (GE healthcare Life Sciences, Cat. # SH30071.03), and 1% Pen/Strep (Gibco, Cat. # 15140-122). Cells were seeded in the assay plate and incubated at 37 C with 5% CO2 for 20 hours. Compounds were added to cells and incubated for one hour before addition of ZIKV MR766 strain solution to cells (MOI = 0.5). After an incubation at 37 C for 24 hours, the reagent mixture of TR-FRET ZIKV NS1 assay using two anti-ZIKV NS1 antibodies was added to assay plates. The TR-FRET signals in assay plates were measured using an Envision plate reader (PerkinElmer). Data were normalized by using the cell-containing wells without ZIKV as a negative control (0% NS-1) and wells containing ZIKV infected cells as a positive control (100% NS-1 level).

| SMILES | activity change, negative = inhibition [%] |
| --- | --- |
| NCCCCN | 0.466 |
| COc1ccc(C(=O)NCc2cccnc2)cc1C(=O)NCc1cccnc1 | 1.86 |
| CC(C)(CO)Cc1cc(C(C)(C)C)c(O)c(C(C)(C)C)c1 | 8.7 |
| CCCN(CCc1ccccc1)C1CCc2c(O)cccc2C1 (stereo not given) | 0.81 |
| O=C(O)C1CCCNC1 (stereo not given) | -2.24 |
| N#Cc1cc([N+](=O)[O-])c2sc(C(N)=O)[n+]([O-])c2c1 | 11.9 |
| CCCCCCCCCCCCCCSCC(=O)O | -3.24 |
| O=c1[nH]c2cc(Cl)ccc2c(O)c1-c1ccc(Oc2ccccc2)cc1 | 6.19 |
| Fc1ccc(CN(C2=NCCN2)c2c(Cl)cccc2Cl)cc1 | 0.588 |
| N[C@@H](Cc1ccc(O)c(I)c1)C(=O)O | 11.8 |
| C=CCN1CCc2c(cc(O)c(O)c2Cl)C(c2ccccc2)C1 (stereo not given) | 0.173 |
| N=C(N)SCCN | 0.495 |
| O=c1ccc2c(OCCCCc3ccccc3)c3ccoc3cc2o1 | -2.17 |
| CSc1nc(N)c2ncn([C@@H]3O[C@H](COP(=O)(O)OP(=O)(O)O)C(O)[C@H]3O)c2n1 (stereo not given in full) | -19 |
| c1ccc(C2CN3CCSC3=N2)cc1 (stereo not given) | 5.66 |
| CCCCCCCCCCCCCCCCCCOC[C@H](COP(=O)([O-])OCC[N+](C)(C)C)OC | 1.13 |
| COc1ccc2c(c1)c(CC(=O)O)c(C)n2C(=O)c1ccccc1 | -17.2 |
| C[C@@H](NCCc1ccc(O)cc1)[C@@H](O)c1ccc(O)cc1 | 9.01 |
| NC1CONC1=O (stereo not given) | -22 |
| Oc1ccc(/C=C/c2ccc(/C=C/c3ccc(O)cc3)c(Br)c2)cc1 | -27.4 |

| SMILES | activity change, negative = inhibition [%] |
| --- | --- |
| O=C(O)CCC/C=C\C[C@@H]1[C@@H](/C=C/[C@H](O)C2Cc3ccccc3C2)[C@@H](F)C[C@@H]1O | -15.8 |
| NCCS(=O)O | -11.7 |
| NCCCCN=C(N)N | -3.81 |
| Nc1ccc(-c2ccc3ccccc3n2)cc1 | 3.81 |
| CC(=O)C(C)=O | -0.555 |
| COc1cc(/C=C(\C#N)C(=O)c2ccc(O)c(O)c2)cc(I)c1O | 195 |
| CC(=O)NCCc1c[nH]c2ccc(O)cc12 | -20.6 |
| CN1CCc2cc(Cl)c(O)cc2[C@@H](c2ccccc2)C1 | -1.35 |
| Oc1ccc(Cn2cc[nH]c2=S)cc1 | -17.4 |
| OC[C@H]1O[C@H](n2cnc3c(N[C@H]4CCC[C@@H]4O)ncnc32)[C@H](O)[C@@H]1O | -10 |
| c1ccc(C(NCc2cccnc2)(c2ccccc2)c2ccccc2)cc1 | 12.4 |
| CC(C)NC[C@H](O)COc1cccc2ccccc12 | 7.05 |
| CCCn1c(=O)c2[nH]c(C3CCCC3)nc2n(CCC)c1=O | 7.36 |
| C#CCn1c(=O)c2c(ncn2C)n(C)c1=O | -13.4 |
| Cn1c(=O)[nH]c2ncn(C)c2c1=O | -5.12 |
| COC(=O)C(C)(N)Cc1ccc(O)cc1 (stereo not given) | 5.73 |
| CCN1C(=O)C=CC1=O | -20.5 |
| Cc1cccc(C)c1OCC(N)C(C)C (stereo not given) | 6.1 |
| Cn1c(=O)c2[nH]c(C3CCCC3)nc2n(C)c1=O | 9.49 |
| CC(=O)SC1CC2=CC(=O)CC[C@]2(C)C2CC[C@@]3(C)C(CC[C@@]34CCC(=O)O4)C12 (stereo not given in full) | -5.59 |
